Drawing on PubChem BioAssay (NCI), this text covers growth for 20 compounds.

Compounds without any hit were thinned out: in the full panel of roughly 83,000, 20% have a hit.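 How to read the values: 0–100, growth inhibition (40 = 60% inhibited); 0, no net growth; -100 to 0, cell death (-40 = 40% of starting cells died; -100 = all dead).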 Unmarked numbers belong to inactive results. Calls of active or inactive are those of the source. How the source made its calls: active means growth percent below 10; inactive means the rest.

Among the test systems are SR leukemia; RPMI-8226 leukemia; OVCAR-8 ovarian; OVCAR-5 ovarian; OVCAR-4 ovarian; SK-OV-3 ovarian; IGROV1 ovarian; OVCAR-3 ovarian; NCI/ADR-RES ovarian.
Holding throughout (assay): NCI-60 one-dose screen, 48 h (100 = growth as untreated, 0 = no growth, -100 = all killed)
Conditions in all cases: 10 µM unless noted

For `CCn1cc(C(=O)O)c(=O)c2cc(F)c(N3CCN(S(=O)(=O)c4ccc(Cl)cc4Cl)CC3)cc21`, the growth in the test on SR leukemia was -19.7% (active); in the test with RPMI-8226 leukemia, 9.07% (active); in the test with OVCAR-8 ovarian it was 5.84% (active); in the test with OVCAR-5 ovarian, 7.92% (active); in the test on OVCAR-4 ovarian, 129%; in the test on SK-OV-3 ovarian, 1.7% (active). The growth in the test on IGROV1 ovarian is 7.5% (active); with OVCAR-3 ovarian, 7.89% (active); in the test with NCI/ADR-RES ovarian it was 9.34% (active).

On to `CCn1cc(C(=O)O)c(=O)c2cc(F)c(N3CCN(S(=O)(=O)c4c(C)cc(C)cc4C)CC3)cc21`, for which the growth in the test on SR leukemia is 64.7%; in the test on RPMI-8226 leukemia, 64.1%; with OVCAR-8 ovarian, 81.5%; with OVCAR-5 ovarian, 88.6%; in the test on OVCAR-4 ovarian, 91.4%; with SK-OV-3 ovarian it was 101%. Further, the growth was 79.4% in the test with IGROV1 ovarian, 89.2% in the test on OVCAR-3 ovarian and 84.8% in the test with NCI/ADR-RES ovarian.

Take `COc1cc2nc(N3CCC[C@@H](NC4=CC(=O)c5ccccc5C4=O)C3)nc(N)c2cc1OC`: the growth was -11.3% (active) in the test on SR leukemia; -44.1% (active) in the test on RPMI-8226 leukemia; -41.2% (active) in the test with OVCAR-8 ovarian; 110% in the test on OVCAR-5 ovarian; 81.5% in the test with OVCAR-4 ovarian; 112% with SK-OV-3 ovarian. In addition, the growth in the test with IGROV1 ovarian is -82.3% (active); with OVCAR-3 ovarian, -69.5% (active); with NCI/ADR-RES ovarian, 99%.

`COc1ccc(-c2cn[nH]c2-c2cc(OC)c3c(c2)OCO3)cc1`: the growth with SR leukemia was 5.61% (active); in the test on RPMI-8226 leukemia, -1.3% (active); with OVCAR-8 ovarian, 11.7%; in the test with OVCAR-5 ovarian, 46.1%; in the test with OVCAR-4 ovarian, 51%; in the test with SK-OV-3 ovarian it was -1.1% (active). In addition, the growth was -17.2% (active) with IGROV1 ovarian, -12.3% (active) in the test on OVCAR-3 ovarian and 5.12% (active) in the test with NCI/ADR-RES ovarian.

Consider `Cc1cc(N/C=c2\sc3ncnn3c2=O)no1`, for which the growth with SR leukemia is 74.8%; with RPMI-8226 leukemia, 92.5%; in the test on OVCAR-8 ovarian, 101%; in the test with OVCAR-5 ovarian, 108%; with OVCAR-4 ovarian, 106%; in the test with SK-OV-3 ovarian, 105%. Moreover, the growth with IGROV1 ovarian is 94.4%; with OVCAR-3 ovarian, 95.8%; in the test on NCI/ADR-RES ovarian, 99.1%.

As for `CCn1cc(C(=O)O)c(=O)c2cc(F)c(N3CCN(S(=O)(=O)c4cccc5ccccc45)CC3)cc21`, the growth is 2.85% (active) in the test with SR leukemia; 6.47% (active) in the test with RPMI-8226 leukemia; 8.43% (active) in the test with OVCAR-8 ovarian; 15.5% in the test on OVCAR-5 ovarian; 23.9% in the test with OVCAR-4 ovarian; 15.6% in the test on SK-OV-3 ovarian. Further, the growth is 13.7% in the test on IGROV1 ovarian, -6.25% (active) in the test with OVCAR-3 ovarian and 21.4% in the test with NCI/ADR-RES ovarian.

On to `CC(C)[C@H](CO)Nc1nc(Nc2ccc(C(=O)NCCNS(=O)(=O)c3cccc4c(N(C)C)cccc34)c(Cl)c2)c2ncn(C(C)C)c2n1`, for which the growth with SR leukemia is -10.7% (active); with RPMI-8226 leukemia it was -41.9% (active); in the test with OVCAR-8 ovarian it was 9.87% (active); with OVCAR-5 ovarian, 49.4%; in the test with OVCAR-4 ovarian, 41.8%; in the test on SK-OV-3 ovarian, 72.8%. Further, the growth in the test with IGROV1 ovarian was -13.7% (active); with OVCAR-3 ovarian, 20.2%; with NCI/ADR-RES ovarian it was 94.5%.

`O=C(O)c1ccc(-n2c(=O)c3ccccc3c3ccccc3c2=O)cc1`: the growth was 87.6% in the test on SR leukemia; 103% in the test with RPMI-8226 leukemia; 111% with OVCAR-8 ovarian; 99.6% in the test on OVCAR-5 ovarian; 119% in the test with OVCAR-4 ovarian; 101% in the test with SK-OV-3 ovarian. Further, the growth was 116% with IGROV1 ovarian, 111% with OVCAR-3 ovarian and 112% in the test with NCI/ADR-RES ovarian.

`COc1ccc(C(=O)/C=C/c2ccc(/C=C/c3cc(OC)c(OC)c(OC)c3)cc2)cc1`: the growth in the test on SR leukemia was 9.61% (active); in the test with RPMI-8226 leukemia, -0.626% (active); in the test on OVCAR-8 ovarian it was 28.4%; with OVCAR-5 ovarian it was 117%; with OVCAR-4 ovarian, 65.7%; with SK-OV-3 ovarian, 102%. Besides, the growth with IGROV1 ovarian is 6.66% (active); with OVCAR-3 ovarian, 41.4%; in the test with NCI/ADR-RES ovarian it was 50%.

As for `COc1ccc(/C=C/C(=O)c2cccc(B(O)O)c2)cc1O`, the growth with SR leukemia was 6.45% (active); in the test with RPMI-8226 leukemia, 5.96% (active); in the test with OVCAR-8 ovarian, 60.1%; with OVCAR-5 ovarian it was 88.4%; in the test on OVCAR-4 ovarian, 73.9%; with SK-OV-3 ovarian it was 58.1%. Also, the growth was 18.2% in the test with IGROV1 ovarian, -6.95% (active) in the test on OVCAR-3 ovarian and 48.9% in the test on NCI/ADR-RES ovarian.

`Cc1cc(C)c(S(=O)(=O)N2CCN(c3cc4c(cc3F)c(=O)c(C(=O)O)cn4C3CC3)CC2)c(C)c1`: the growth with SR leukemia was 39.1%; in the test on RPMI-8226 leukemia it was 22.4%; in the test on OVCAR-8 ovarian it was 59.5%; in the test on OVCAR-5 ovarian, 42.2%; in the test on OVCAR-4 ovarian, 75.6%; in the test on SK-OV-3 ovarian, 81.6%. In addition, the growth in the test on IGROV1 ovarian is 35.7%; in the test with OVCAR-3 ovarian, 91.3%; in the test on NCI/ADR-RES ovarian it was 69.9%.

For `COc1cc(OC)c(C(=O)/C=C/c2ccc(C#N)cc2)c(OC)c1`, the growth with SR leukemia was 6.75% (active); in the test with RPMI-8226 leukemia it was 4.28% (active); in the test with OVCAR-8 ovarian, 11.7%; in the test with OVCAR-5 ovarian it was 41.8%; with OVCAR-4 ovarian, 32.8%; in the test with SK-OV-3 ovarian, 17.2%. Further, the values for the growth with IGROV1 ovarian, in the test on OVCAR-3 ovarian and in the test on NCI/ADR-RES ovarian were 14%, 8.04% (active) and 24.1%, respectively.

On to `COc1ccc(NC(=O)CSc2nc3ccc(Cl)cc3c(=O)n2-c2ccccc2C(F)(F)F)c(OC)c1OC`, for which the growth in the test with SR leukemia was 89.6%; with RPMI-8226 leukemia, 83.3%; with OVCAR-8 ovarian, 39.3%; in the test with OVCAR-5 ovarian, 96.9%; in the test with OVCAR-4 ovarian, -4.33% (active); in the test with SK-OV-3 ovarian, 30.2%. Besides, the growth in the test with IGROV1 ovarian is 75.3%; with OVCAR-3 ovarian, 82.5%; with NCI/ADR-RES ovarian, 72.4%.

Take `CCC(C)NCC(=O)O` (stereo not given): the growth is 93.5% with SR leukemia; 90.1% in the test on RPMI-8226 leukemia; 110% in the test on OVCAR-8 ovarian; 96% with OVCAR-5 ovarian; 105% in the test on OVCAR-4 ovarian; 106% in the test with SK-OV-3 ovarian. For the same compound, the growth was 110% with IGROV1 ovarian, 111% in the test on OVCAR-3 ovarian and 110% in the test on NCI/ADR-RES ovarian.

Regarding `CN(C)c1ncc(-c2ccc(C(F)(F)F)cc2)c(NC2CCCCCC2)n1`, the growth in the test with SR leukemia is 77.5%; with RPMI-8226 leukemia it was 1.63% (active); in the test on OVCAR-8 ovarian it was 49.8%; with OVCAR-5 ovarian, 87.3%; in the test with OVCAR-4 ovarian, 45.4%; in the test on SK-OV-3 ovarian, 83.1%. Moreover, the growth in the test on IGROV1 ovarian was 78.6%; in the test on OVCAR-3 ovarian, 26.5%; in the test with NCI/ADR-RES ovarian, 82.1%.

Take `O=S(=O)(NCCNc1cc(-c2cn(-c3ccccc3)nc2-c2ccccc2)ccn1)c1ccc(F)cc1`: the growth with SR leukemia is 79.3%; with RPMI-8226 leukemia, 72.5%; in the test on OVCAR-8 ovarian, 83%; with OVCAR-5 ovarian it was 106%; in the test with OVCAR-4 ovarian, 85.6%; in the test with SK-OV-3 ovarian, 92.1%. For the same compound, the results for the growth in the test on IGROV1 ovarian, with OVCAR-3 ovarian and in the test on NCI/ADR-RES ovarian were 98%, 94.7% and 81.3%, respectively.

For the compound `C[C@]12CC[C@@H]3c4cc(O)c(O)cc4CC[C@H]3[C@@H]1CC[C@@H]2O`, the growth with SR leukemia was 9.22% (active); in the test with RPMI-8226 leukemia, 30.9%; with OVCAR-8 ovarian, 51.6%; in the test with OVCAR-5 ovarian, 98%; in the test on OVCAR-4 ovarian it was 49.7%; in the test with SK-OV-3 ovarian, 29.5%. Further, the growth was 60.2% in the test with IGROV1 ovarian, 11.5% in the test on OVCAR-3 ovarian and 28.5% in the test on NCI/ADR-RES ovarian.

`Nc1c(C(=O)c2ccc(F)cc2)sc2nc3c(cc12)CCCC3`: the growth with SR leukemia is 46.3%; in the test with RPMI-8226 leukemia it was 77.6%; in the test on OVCAR-8 ovarian, 78.5%; in the test on OVCAR-5 ovarian it was 97%; in the test on OVCAR-4 ovarian it was 83.9%; in the test on SK-OV-3 ovarian, 73.1%. Further, the values for the growth in the test on IGROV1 ovarian, in the test on OVCAR-3 ovarian and in the test with NCI/ADR-RES ovarian were 77.1%, 87.6% and 44.8%, respectively.

As to `CCCCCCCCCCCCCCCCC(Br)C(=O)O` (stereo not given), the growth with SR leukemia was 105%; in the test with RPMI-8226 leukemia, 84.6%; with OVCAR-8 ovarian, 103%; in the test with OVCAR-5 ovarian, 99.3%; in the test on OVCAR-4 ovarian, 97.8%; in the test on SK-OV-3 ovarian, 118%. Moreover, the growth in the test with IGROV1 ovarian is 125%; with OVCAR-3 ovarian it was 100%; in the test with NCI/ADR-RES ovarian it was 110%.

Consider `CCCC(C(=O)OCC)C(C)OC(=O)OCC` (stereo not given), for which the growth in the test on SR leukemia was 87.6%; in the test with RPMI-8226 leukemia it was 101%; in the test with OVCAR-8 ovarian it was 96.4%; with OVCAR-5 ovarian it was 108%; in the test with OVCAR-4 ovarian it was 108%; in the test with SK-OV-3 ovarian it was 95.5%. Also, the growth is 115% with IGROV1 ovarian, 103% in the test with OVCAR-3 ovarian and 105% in the test with NCI/ADR-RES ovarian.
